In all, about 290,000 compounds went through this assay and about 3,300 (1.1%) were called active. Rule as the data show it: active = binding response below about 67% or above about 130%; inconclusive = no clear call, values can overlap the other calls; inactive = in between. The sample as a whole holds a higher share of actives than the screen did.

This test deals with Mitogen-activated protein kinase kinase kinase 2 (Homo sapiens) (UniProt Q9Y2U5). Kind of test: wildtype MEKK2 PB1-MEK5 interaction, increase or decrease – biochemical, multiplex bead flow cytometry, Alexa488-MEK5, primary screen (AID 1531). The note with it: Alexa488-MEK5 binding to MEKK2 WT, at 10 µM, actives lie on both sides.
Consider `Cc1cccc(OCC(O)CN2CCN(CCN3C(=O)c4cccc5cccc(c45)C3=O)CC2)c1C` (stereo not drawn), for which the binding response (% of control) is 146% (active).
The figure for `O=C(NCC1CCN(Cc2ccccc2Cl)CC1)Nc1cccc(Cl)c1` is 110% (inactive); for `COC(=O)c1c(C)cc(O)c(C)c1O` it is 104% (inactive); for `COc1ccc(Cn2c(=S)[nH]c3cc(C(=O)NCCCN4CCOCC4)ccc3c2=O)cc1` it is 115% (inactive).
Regarding `Cc1cccc(NC(=O)c2ccc(S(=O)(=O)N(C)CC3CCCO3)cc2)c1C` (stereo not drawn), the binding response (% of control) is 99% (inactive).
Regarding `CC(C)Oc1ccc(CN2CCC(n3nccc3NC(=O)c3cccnc3)CC2)cc1`, the binding response (% of control) was 142% (active).
The figure for `CCN(CC)CCN1C(=O)C2C(C(=O)Nc3ccc(Br)cc3)C3C=CC2(O3)C1C(=O)NC1CCCCC1` (stereo not drawn) is 106% (inactive).
As for `Cc1cccc(-c2nc3ccc(C(=O)NCCN4CCN(C)CC4)cc3nc2-c2cccc(C)c2)c1`, the binding response (% of control) was 156% (active).
The value for `CCn1cc(CN2CCC(n3nccc3NC(=O)CCCc3ccccc3)CC2)c(C)n1` was 108% (inactive); that for `CN(C(=O)CC1C(=O)NCCN1Cc1ccc(F)cc1Cl)C1CCCCC1` (stereo not drawn) was 101% (inactive).
The value for `Cc1ccc(OCC(O)CN2CCN(CC(O)COc3ccc(C)cc3Cl)CC2)c(Cl)c1` (stereo not drawn) was 134% (active); that for `Cc1ccc(CNS(=O)(=O)c2ccc3c(c2)N(C)CCO3)cc1` was 94% (inactive); that for `C[n+]1cc(-c2ccccc2)oc1-c1ccccc1` was 100% (inactive).
In the case of `C#CCOCCOCCOCCNc1nc(N2CCN(C(=O)[C@H](CCC(=O)O)n3cc(C(N)CO)nn3)CC2)nc(N2CCN(C(=O)[C@H](CCCCN)n3cc(C(N)[C@H](C)CC)nn3)CC2)n1` (stereo partly drawn), the binding response (% of control) is 97% (inactive).
Regarding `Fc1ccc(-c2ccc(CNCc3ccccn3)o2)cc1Cl`, the binding response (% of control) was 140% (active).
In the case of `CCCCN(CC)C(=O)c1ccc2c(c1)OCO2`, the binding response (% of control) is 100% (inactive).
As to `CC1CCCC(C)N1C(=O)CSc1nnnn1C1CCCC1` (stereo not drawn), the binding response (% of control) was 100% (inactive).
The value for `Cc1cc(-c2csc(N)n2)c(C)n1Cc1ccccc1` was 89% (inactive); that for `Cc1cc(S(=O)(=O)c2cc3ccc(O)c(C)c3oc2=O)ccc1F` was 102% (inactive); that for `CCOc1ccc(CC(=O)NC2CCN(Cc3ccccc3)CC2)cc1` was 108% (inactive).
As for `CCOC(=O)c1cc2occc2n1CC(=O)NC1CCC(C)CC1` (stereo not drawn), the binding response (% of control) was 99% (inactive).
In the case of `OCC[C@H]1C[C@H](O)[C@@H](O)[C@]2(CCCCO2)O1`, the binding response (% of control) is 98% (inactive).
The value for `Cc1c(C(=O)N2CCN(c3ccc(F)cc3)CC2)oc2c1C(=O)CCC2` was 104% (inactive); that for `Cc1onc(-c2ccccc2Cl)c1C(=O)NCCn1ccc2ccccc21` was 98% (inactive).
The value for `O=C(NCCc1ccc(Cl)cc1)C1CC(=O)N(C2CCCCC2)C1` (stereo not drawn) was 98% (inactive); that for `OC(CNCC1CCCO1)Cn1c2ccc(Br)cc2c2cc(Br)ccc21` (stereo not drawn) was 141% (active).
The figure for `Cc1cc2cc(CNC(=O)c3ccc(S(=O)(=O)N4CCOCC4)cc3)ccc2[nH]1` is 97% (inactive); for `Nc1cc(N)nc(SCc2cccc(F)c2)n1` it is 104% (inactive); for `C#CCOCCOCCOCCNc1nc(N2CCN(C(=O)C([C@@H](C)CC)n3cc(C(N)COC(=O)C(F)(F)F)nn3)CC2)nc(N2CCN(C(=O)[C@H](CCCCN)n3cc(C(N)CC(C)C)nn3)CC2)n1` (stereo partly drawn) it is 241% (active).
For `O=C(CN1C(=O)c2cccnc2Oc2ccc(Cl)cc21)Nc1ccc(F)cc1`, the binding response (% of control) was 50% [inhibitor] (active).
For the molecule `C#CCOCCOCCOCCNc1nc(N2CCN(C(=O)C([C@@H](C)CC)n3cc(C(N)COC(=O)C(F)(F)F)nn3)CC2)nc(N2CCN(C(=O)[C@H](Cc3ccc(O)cc3)n3cc(C(N)[C@H](C)CC)nn3)CC2)n1` (stereo partly drawn), the binding response (% of control) was 120% (inactive).
As to `Cc1ccc2c(c1)N(CC(=O)N1CCC(C)CC1)C(=O)c1cccnc1O2`, the binding response (% of control) is 103% (inactive).
The value for `CCN(CC)c1ccc(/C=N/NC(=O)CNC(=O)c2cccs2)cc1` was 92% (inactive); that for `COc1ccc(N=Cc2c(O)[nH]c3ccccc23)cc1OC` was 103% (inactive).
Consider `O=C(Nc1cccc(-c2cccc(Cl)c2)c1)C1CCN(C2CCC2)CC1`, for which the binding response (% of control) was 151% (active).
The value for `O=C(CSc1ccc(-c2ccc(Br)cc2)nn1)NCC1CCCO1` (stereo not drawn) was 107% (inactive).
The figure for `O=C(NC1CCCC1)C(c1c(F)cccc1Cl)N(C(=O)c1csnn1)C1CC1` (stereo not drawn) is 95% (inactive).
As to `CCOc1ccc(NC(=O)Nc2ccc(N(C)C(C)=O)cc2)cc1`, the binding response (% of control) is 97% (inactive).
The figure for `CCN(C(=O)COc1ccc(C(=O)c2ccccc2)cc1)c1ccccc1` is 101% (inactive); for `CN1CCN(/N=C/c2ccc(-c3ccc([N+](=O)[O-])cc3)o2)CC1` it is 103% (inactive).
In the case of `O=C(NCc1ccco1)/C(=C\c1cccc([N+](=O)[O-])c1)NC(=O)c1ccco1`, the binding response (% of control) is 101% (inactive).
The value for `CN(CCc1ccccc1)c1ccc([N+](=O)[O-])cn1` was 102% (inactive); that for `CC(=O)Nc1ccc(N2CCOCC2)c(C(=O)Nc2cccc(C)c2)c1` was -1% [inhibitor] (active); that for `COc1ccc(CNC(=O)[C@@H]2CC=C[C@@H]3CCN(C4CC4)C(=O)[C@@H]32)cc1` was 98% (inactive).
The value for `CCn1c(SCC(=O)Nc2ccc3c(c2)OCCO3)nnc1-c1ccncc1` was 106% (inactive); that for `CCOc1ccccc1C1CC(c2cccc(NS(C)(=O)=O)c2)=NN1C(=O)c1ccccc1` (stereo not drawn) was 100% (inactive); that for `CCc1nn(CC(=O)N2CCN(CC)CC2)c(=O)c2cccn12` was 95% (inactive).
The figure for `CC(C)(C)c1nnc(NC(=O)C2c3ccccc3Oc3ccccc32)s1` is 39% [inhibitor] (active); for `O=C(c1ccccc1)c1ccc(C(=O)N2CCN(c3ccccc3)CC2)cc1` it is 102% (inactive); for `CC(=O)Nc1ccc(NC(=O)CS(=O)(=O)c2cn(CC(=O)N3CCCCC3)c3ccccc23)cc1` it is 99% (inactive).
Regarding `CC(=O)NCCc1ccc(S(=O)(=O)Nc2ccc(C)c(S(=O)(=O)N3CCOCC3)c2)cc1`, the binding response (% of control) was 103% (inactive).
The value for `CC(C)c1ccc2oc(=O)cc(CN3CCN(Cc4ccccc4)CC3)c2c1` was 115% (inactive); that for `O=C(Cc1c(F)cccc1Cl)N1CCN(C(=O)c2ccco2)CC1` was 99% (inactive); that for `Cc1cccc(N2CCN(C(=O)COCc3cc(-c4ccc5c(c4)OCO5)on3)CC2)c1C` was 100% (inactive).
As to `Oc1ccc(-n2nnnc2SCc2c(F)cccc2Cl)cc1`, the binding response (% of control) was 98% (inactive).
The value for `CC(=O)c1cc(CN2CCC(C(=O)Nc3cccc(-c4cscn4)c3)CC2)cs1` was 116% (inactive).
For `COc1ccc(Oc2cn[nH]c2-c2ccc(OC)cc2O)cc1`, the binding response (% of control) was 98% (inactive).
The figure for `O=C(O)c1cc(S(=O)(=O)N(Cc2ccccc2)c2cccc(C(F)(F)F)c2)ccc1Cl` is 108% (inactive); for `COC(C[C@@H](O)C[C@H](O)[C@H](C)OCc1ccccc1)OC` it is 92% (inactive).
Take `CN1CCN(CCNC(=O)Nc2ccc([N+](=O)[O-])cc2)CC1`: the binding response (% of control) was 105% (inactive).
The figure for `Cc1cccc(N(C(=O)c2sc(C)nc2C)C(C(=O)NCC2CCCO2)c2ccccc2)c1` (stereo not drawn) is 106% (inactive); for `CC(C)c1ccccc1OCC(O)CN(CC(O)COc1cccc2ccccc12)C(C)C` (stereo not drawn) it is 181% (active).
In the case of `Cc1ccccc1C1CC(c2cccs2)=NN1S(C)(=O)=O` (stereo not drawn), the binding response (% of control) is 16% (active).
The value for `CCCOc1ccc(C(=O)NCCc2ccccc2)cc1` was 94% (inactive); that for `Fc1ccccc1COc1cccc2cccnc12` was 110% (inactive).
For `CSc1nc2ccc(S(=O)(=O)N3CCc4ccccc43)cc2s1`, the binding response (% of control) is 98% (inactive).
For the molecule `COc1ccc(N2CCN(C(=O)[C@@H](NC(=O)c3cc(OC)cc(OC)c3)C(C)C)CC2)cc1`, the binding response (% of control) was 108% (inactive).
The figure for `CCC1CCCCN1CCCNC(=O)Cn1nc(-c2ccccc2)ccc1=O` (stereo not drawn) is 108% (inactive); for `O=C(Nc1ccc(Cl)c(Cl)c1)c1ccccc1NC(=O)C1CC=CCC1C(=O)O` (stereo not drawn) it is 104% (inactive).
On to `CC(C)c1c(C(=O)N/N=C/c2ccccc2C(=O)O)nnn1-c1nonc1N`, for which the binding response (% of control) was 102% (inactive).
The value for `CCOC(=O)Cc1csc(NC(=O)CSc2nc(C)cc(=O)[nH]2)n1` was 61% [inhibitor] (active).
For the molecule `CCOC(=O)c1ccc(NC(=O)c2c(NCc3ccccc3)[nH]c(=O)[nH]c2=O)cc1`, the binding response (% of control) is 102% (inactive).
The figure for `CCOc1ccc(S(=O)(=O)N(CC(=O)O)c2ccccc2)cc1` is 6% [inhibitor] (active).
The value for `COc1cc(NC(=O)C2=CC(c3ccc(C)cc3)=NS(=O)(=O)N2C)cc(OC)c1OC` was 105% (inactive); that for `COc1ccc(C(C)NC(=S)NC2CCCCC2)cc1OC` (stereo not drawn) was 101% (inactive); that for `CC1CN(S(=O)(=O)c2cccc(C(F)(F)F)c2)CN1C(=O)N1CCOCC1` (stereo not drawn) was 95% (inactive).
Turning to `CCn1c(SCC(=O)NC2CC2)nnc1-c1ccccc1OC`, the binding response (% of control) is 100% (inactive).
The value for `COC(C/C=C/C(=O)[C@@H](C)OCc1ccccc1)OC` was 99% (inactive); that for `COc1ccc(C2CC(c3cccs3)=NN2c2nc(C)c(C(C)=O)s2)cc1OC` (stereo not drawn) was 63% [inhibitor] (active); that for `COc1cccc2sc(N(CCCN(C)C)C(=O)CCS(=O)(=O)c3ccccc3)nc12` was 105% (inactive).
The figure for `O=C(CN1CCOc2ccccc21)N1CCC(Cc2ccccc2)CC1` is 107% (inactive).
Take `Cc1ccc2sc(N(CCN(C)C)C(=O)/C=C/c3cccs3)nc2c1C`: the binding response (% of control) is 151% (active).
The figure for `COc1ccc(SCCN2CCN(CC(C)C)CCC2=O)cc1` is 131% (inactive); for `Cc1ccc(-c2csc(NCCc3nc4cc(Cl)c(Cl)cc4n3CCOCCO)n2)cc1` it is 105% (inactive); for `Cc1nc(-c2ccccc2)sc1C1(C)CC(c2cccnc2)=NO1` (stereo not drawn) it is 101% (inactive).
The figure for `COC(=O)c1[nH]c2ccc(Br)cc2c1NC(=O)Oc1ccccc1` is 103% (inactive).
Regarding `Nc1ccn(C2CC(O)C(CO)O2)c(=O)n1` (stereo not drawn), the binding response (% of control) is 105% (inactive).
The value for `O=C1CC(N2CCN(c3ccc(F)cc3)CC2)C(=O)N1c1ccccc1` (stereo not drawn) was 101% (inactive); that for `Cc1ccc2c(c1)C1CN(C)CCC1N2C(=O)c1ccccc1NS(=O)(=O)c1ccc(F)cc1C` (stereo not drawn) was 98% (inactive).
As for `CCOC(=O)c1ccc(N2C(=O)CC(N3CCC(C(=O)OCC)CC3)C2=O)cc1` (stereo not drawn), the binding response (% of control) is 105% (inactive).
The value for `CNC(C)C#Cc1ccc2sc3cc(OC)c(OC)cc3c(=O)c2c1` (stereo not drawn) was 136% (active); that for `Cc1cc(-c2csc(N)n2)c(C)n1-c1ccccc1` was -9% (active).
The value for `CC(=O)NCCC(=O)Nc1nc(-c2ccc3c(c2)OCCO3)cs1` was 109% (inactive).

Source of the values: PubChem BioAssay AID1531 (NMMLSC, 2009).
